# Reference: the supplement of paper PMC9023506
# Counter-ions that a name gives are not always drawn.
# System: Danio rerio larvae (5 dpf)
# Test: optomotor response to fast red moving lines, difference vs DMSO (percentage points (treated minus DMSO)); higher = more of the behaviour than the DMSO vehicle control
# Conditions: 10 µM; exposure time: 3 h pre-incubation + 3 h imaging
# Method: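 5-dpf wild-type zebrafish larvae were imaged in 96-well plates. They were treated with 190 Tocris FDA-approved drugs at 10 µM (1 µl/ml DMSO) for 3 h before and 3 h during imaging at 28.5 °C, 48 larvae per drug. Automated image analysis gave % time moving and optomotor responses. Values are drug group mean minus DMSO vehicle mean (n=844), in percentage points, for 10 behaviours.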
row,Structure (SMILES),optomotor response
1,CC(=O)Oc1cc2c(s1)CCN(C(C(=O)C1CC1)c1ccccc1F)C2 (stereo not given) [Prasugrel],-8.05
2,CC(=O)O[C@H]1C(=O)[C@@]2(C)[C@H]([C@H](OC(=O)c3ccccc3)[C@]3(O)C[C@H](OC(=O)[C@H](O)[C@@H](NC(=O)c4ccccc4)c4ccccc4)C(C)=C1C3(C)C)[C@]1(OC(C)=O)CO[C@@H]1C[C@@H]2O [Taxol],-16.4
3,CC(C)n1c(/C=C/C(O)CC(O)CC(=O)O)c(-c2ccc(F)cc2)c2ccccc21 (stereo not given) [Fluvastatin sodium],-5.56
4,NS(=O)(=O)c1cc(C(=O)O)c(NCc2ccco2)cc1Cl [Furosemide],0.619
5,O=C(NCC1CCCCN1)c1cc(OCC(F)(F)F)ccc1OCC(F)(F)F (stereo not given) [Flecainide acetate],1.94
6,Cc1ccc(N(CC2=NCCN2)c2cccc(O)c2)cc1 [Phentolamine Mesylate],7.53
7,CC(C)(C(=O)c1cccnc1)c1cccnc1 [Metyrapone],-11.5
8,COc1cc2nc(N3CCN(C(=O)C4COc5ccccc5O4)CC3)nc(N)c2cc1OC (stereo not given) [Doxazosin mesylate],-4.8
9,Clc1ccc(COC(Cn2ccnc2)c2ccc(Cl)cc2Cl)c(Cl)c1 (stereo not given) [Miconazole nitrate],-18.6
10,CCC(=O)O[C@]1(C(=O)SCF)[C@H](C)C[C@H]2[C@@H]3C[C@H](F)C4=CC(=O)C=C[C@]4(C)[C@@]3(F)[C@@H](O)C[C@@]21C [Fluticasone propionate],-7.85
11,CN(CCOc1ccc(NS(C)(=O)=O)cc1)CCc1ccc(NS(C)(=O)=O)cc1 [Dofetilide],2.79
12,Cc1ccc(O)c([C@H](CCN(C(C)C)C(C)C)c2ccccc2)c1 [Tolterodine L-tartrate],2.15
13,COC(=O)C1=C(C)NC(C)=C(C(=O)OC(C)C)C1c1cccc2nonc12 (stereo not given) [Isradipine],-16.6
14,Nc1nc2c(ncn2COCCO)c(=O)[nH]1 [Acyclovir],4.83
15,O=C(Nc1c(Cl)cncc1Cl)c1ccc(OC(F)F)c(OCC2CC2)c1 [Roflumilast],-10.8
16,Cc1ccccc1C(=O)Nc1ccc(C(=O)N2CCCC(O)c3cc(Cl)ccc32)c(C)c1 (stereo not given) [Tolvaptan],2.23
17,NC(=O)OCC(COC(N)=O)c1ccccc1 [Felbamate],8.45
18,Nc1nc(NC2CC2)c2ncn([C@H]3C=C[C@@H](CO)C3)c2n1 [Abacavir hemisulfate],-1.18
19,CN(C)CCc1c[nH]c2ccc(Cn3cncn3)cc12 [Rizatriptan benzoate],5
20,CC(C)[C@H]1CC[C@H](C(=O)N[C@H](Cc2ccccc2)C(=O)O)CC1 [Nateglinide],-0.789

row,Structure (SMILES),optomotor response
1,CN(CCOc1ccc(CC2SC(=O)NC2=O)cc1)c1ccccn1 (stereo not given) [Rosiglitazone],-14.3
2,Cc1ccsc1C(=CCCN1CCC[C@@H](C(=O)O)C1)c1sccc1C [Tiagabine hydrochloride],21.7
3,COc1ccc(Cl)cc1C(=O)NCCc1ccc(S(=O)(=O)NC(=O)NC2CCCCC2)cc1 [Glibenclamide],-19.5
4,CC(c1cc2ccccc2s1)N(O)C(N)=O (stereo not given) [Zileuton],-16.8
5,CC(C)COCC(CN(Cc1ccccc1)c1ccccc1)N1CCCC1 (stereo not given) [Bepridil hydrochloride],7.72
6,COc1cc(Nc2c(C#N)cnc3cc(OCCCN4CCN(C)CC4)c(OC)cc23)c(Cl)cc1Cl [Bosutinib],1.89
7,CC(C)C(=O)Nc1ccc([N+](=O)[O-])c(C(F)(F)F)c1 [Flutamide],-21.1
8,CNC(=O)c1cc(Oc2ccc(NC(=O)Nc3ccc(Cl)c(C(F)(F)F)c3)cc2)ccn1 [Sorafenib],-21.1
9,C[C@@H](O[C@H]1OCCN(Cc2n[nH]c(=O)[nH]2)[C@H]1c1ccc(F)cc1)c1cc(C(F)(F)F)cc(C(F)(F)F)c1 [Aprepitant],7.32
10,O=C(O)c1cc(/N=N/c2ccc(S(=O)(=O)Nc3ccccn3)cc2)ccc1O [Sulfasalazine],-5.17
11,CNS(=O)(=O)Cc1ccc2[nH]cc(CCN(C)C)c2c1 [Sumatriptan succinate],-17.2
12,COc1c(C)c2c(c(O)c1C/C=C(\C)CCC(=O)OCCN1CCOCC1)C(=O)OC2 [Mycophenolate mofetil],2.27
13,CO[C@H]1/C=C/O[C@@]2(C)Oc3c(C)c(O)c4c(O)c(c5c(nc6cc(C)ccn65)c4c3C2=O)NC(=O)/C(C)=C\C=C\[C@H](C)[C@H](O)[C@@H](C)[C@@H](O)[C@@H](C)[C@H](OC(C)=O)[C@@H]1C [Rifaximin],-3.87
14,CNC(=O)c1ccccc1Sc1ccc2c(/C=C/c3ccccn3)n[nH]c2c1 [Axitinib],-2.38
15,CC[C@H]1OC(=O)[C@H](C)[C@@H](O[C@H]2C[C@@](C)(OC)[C@@H](O)[C@H](C)O2)[C@H](C)[C@@H](O[C@@H]2O[C@H](C)C[C@H](N(C)C)[C@H]2O)[C@](C)(O)C[C@@H](C)CN(C)[C@H](C)[C@@H](O)[C@]1(C)O [Azithromycin],-9.96
16,OCCOCCN1CCN(C2=Nc3ccccc3Sc3ccccc32)CC1 [Quetiapine hemifumarate],-5.91
17,OCc1cc(C(O)CNCCCCCCOCCCCc2ccccc2)ccc1O (stereo not given) [Salmeterol xinafoate],-5.49
18,Cn1nnc2c(C(N)=O)ncn2c1=O [Temozolomide],-10.8
19,CCCCCCCN(CC)CCCC(O)c1ccc(NS(C)(=O)=O)cc1 (stereo not given) [Ibutilide hemifumarate],3.06
20,C[C@]12CC[C@@H]3c4ccc(O)cc4C[C@@H](CCCCCCCCC[S+]([O-])CCCC(F)(F)C(F)(F)F)[C@H]3[C@@H]1CC[C@@H]2O (stereo not given in full),3.52
